# Test results as given in PubChem BioAssay (NCATS).
# Inconclusive results are not listed. Unmarked numbers belong to inactive results. The source made the active and inactive calls. Calls come from the whole dose curve; as a rule, active = well fitted inhibition curve with a large enough effect; inconclusive = small, poorly fitted or top-dose-only effect; inactive = flat fitted curve, though single readings scatter.
# Assay: BET inhibitor-based combinations targeting novel dependencies in MECOM-rearranged (r) AML: AML-194 cell line (AID 2202237; note: nearly all actives have a fitted effect of over 40% in size;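 for viability (% of control): plate controls were vehicle wells for no effect and wells without cells for full effect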)
# Settings: AML-194 (MECOM-r AML) viability, CellTiter-Glo, 48 h; series mostly up to 46 µM; viability (% of control): at the top concentration
# Summary of the method: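 Luminescent ATP readout (CellTiter-Glo) after 48 hr drug exposure gives viability. Curves span 11 concentrations and are normalized to DMSO and empty wells. Activity is reported as area under the curve and its Z-transform within each cell line.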
# Potency is the fitted concentration of half-maximal effect.
SMILES,Potency,viability (% of control) [%]
CCOC(=O)[C@@H](N)Cc1ccc(-c2cc(O[C@H](c3ccc(Cl)cc3-n3ccc(C)n3)C(F)(F)F)nc(N)n2)cc1,26.3 µM (active),
O=C(Nc1cn[nH]c1-c1nc2ccc(CN3CCOCC3)cc2[nH]1)NC1CC1,2.09 µM (active),
CCCC1(CCC)CCC2(CCN(CCCN(CC)CC)C2)CC1,9.34 µM (active),
c1ccc(Cn2c(-c3ccc(OCC(C4CCNCC4)n4c(-c5ccccc5)nc5ccccc54)cc3)nc3ccccc32)cc1 (stereo unspecified),23.5 µM (active),
Cn1ncc(Cl)c1-c1cc(C(=O)NC(CN)Cc2ccc(F)c(F)c2)oc1Cl (stereo unspecified),18.6 µM (active),
Cc1cnc(Nc2ccc(CN3CCOCC3)cc2)nc1Nc1cccc(S(=O)(=O)NC(C)(C)C)c1,2.35 µM (active),
OCCNC1CCCc2c1[nH]c1ccc(-c3ccccc3)cc21 (stereo unspecified),13.2 µM (active),
CCC(=O)NS(=O)(=O)c1ccc(-c2c(-c3ccccc3)noc2C)cc1,,111
O=C(c1ccc(F)c(F)c1Nc1ccc(I)cc1F)N1CC(O)([C@@H]2CCCCN2)C1,7.42 µM (active),
COc1ccc(C(=O)CC2(O)C(=O)Nc3c(Cl)ccc(Cl)c32)cc1 (stereo unspecified),1.86 µM (active),
Cc1cnc(-c2ccccc2C(C)C)nc1NCc1ccc(-n2ccnn2)cc1,,86.1
Cn1ncc(Cl)c1-c1cc(C(=O)N[C@H](CN)Cc2ccc(F)c(F)c2)sc1Cl,16.6 µM (active),
Cc1c(NC(=O)OC[C@@H]2COCCN2)cn2ncnc(Nc3ccc4c(cnn4Cc4cccc(F)c4)c3)c12,23.5 µM (active),
C=C(c1ccc(C(=O)O)cc1)c1cc2c(cc1C)C(C)(C)CCC2(C)C,,105
C[C@H]1O[C@@H](O[C@H]2[C@@H](O)C[C@H](O[C@H]3[C@@H](O)C[C@H](O[C@H]4CC[C@@]5(C)[C@H](CC[C@@H]6[C@@H]5C[C@@H](O)[C@]5(C)[C@@H](C7=CC(=O)OC7)CC[C@]65O)C4)O[C@@H]3C)O[C@@H]2C)C[C@H](O)[C@@H]1O,0.118 µM (active),
COC(C)(C)CCn1nc(Nc2c(C)cccc2C)c2cnc(Nc3ccc(OCCN4CCCC4)c(F)c3)nc21,14.8 µM (active),
